From PubChem BioAssay AID588778 (Southern Research Institute, 2011)
The whole screen tested about 10,000 compounds, of which fewer than 10 were called active. How the calls were made is not given here. Only a sample is shown.

Assay: Vibrio cholerae motility inhibitors, OD read-out (AID 588778)
Conditions: stronger effect = higher value
[1] = measured here: bacterial viability at 10 ug/mL

| Structure (SMILES) | inhibition (concentration not given here) | inhibition [1] |
| --- | --- | --- |
| Cc1c(NC(=O)c2nn3c(C(F)(F)F)c4c(nc3c2Cl)-c2ccccc2CC4)c(=O)n(-c2ccccc2)n1C | -11.3% (inactive) | -0.51% |
| S=C1NC(C23CC4CC(CC(C4)C2)C3)=CC(c2ccc(Cl)cc2)N1 (stereo unspecified) | -6.78% (inactive) | -4.13% |
| CC(C)CC(C(=O)Oc1ccc2c3c(c(=O)oc2c1)CCC3)N1C(=O)c2ccccc2C1=O (stereo unspecified) | 6.55% (inactive) | -2.25% |
| CCC(=O)OCC12COC3c4ccccc4OC(C)(CC1C)C3C2C (stereo unspecified) | -16.5% (inactive) | -10.6% |
| CCOC(=O)c1ccc(NC(=O)COc2ccc3oc(=O)cc(C)c3c2)cc1 | -17.2% (inactive) | -0.82% |
| Cc1ccccc1C(=O)N1CCN(c2nc(N3CCCC3)nc(N3CCCC3)n2)CC1 | -0.47% (inactive) | 0.25% |
| O=C(Cc1c(F)cccc1Cl)NCc1ccc2c(c1)OCO2 | 40% (inactive) | 7.78% |
| O=C(CSc1nnnn1-c1ccccc1)c1cc2ccccc2oc1=O | 3.97% (inactive) | -4.29% |
| COCCSc1nnc(NC(=O)Cc2c(F)cccc2Cl)s1 | -2.92% (inactive) | -1.31% |
| O=C(NC(=O)c1ccccc1)Nc1ccc(Br)cc1 | -16.2% (inactive) | -9.72% |
| COc1c(C)cc(Br)cc1C(=O)NC(=S)Nc1nc(C)cc(C)n1 | -16.1% (inactive) | -11.8% |
| CCCCC(=O)Nc1ccc(NC(=O)C(Cl)(Cl)Cl)cc1OC | 3.09% (inactive) | -3.52% |
| O=C(CCOc1ccccc1)Nc1ccc(Br)cc1 | -9.09% (inactive) | -6.95% |
| O=C(NCc1ccc(-c2nc3ccccc3s2)cc1)c1ccc(Br)o1 | 1.75% (inactive) | 9.78% |
| Cc1ccc(S(=O)(=O)Nc2cc(Sc3nnnn3-c3ccccc3)c(O)c3ccccc23)cc1 | 15.9% (inactive) | 1.17% |
| COC(=O)C1=C(C)NC(C)=C(C(=O)OC)C1c1sccc1C | 20.1% (inactive) | -0.13% |
| CC(=O)CSc1nnc(-c2cccnc2)o1 | -0.39% (inactive) | 0.24% |
| O=C(O)C(Cc1ccccc1)N1C(=O)/C(=C/c2ccc([N+](=O)[O-])cc2)SC1=S (stereo unspecified) | 8.42% (inactive) | 1.4% |
| CCOC(=O)c1c(NC(=O)Nc2ccccc2C)sc2c1CC(C)(C)OC2 | 9.16% (inactive) | 24.8% |
| COc1ccc(OC)c(C(=O)CCC(=O)Nc2cccc(C(F)(F)F)c2)c1 | -4.82% (inactive) | 3.82% |
| CCOC(=O)C1(NC(=S)N(CC)CC)Sc2cc(C)ccc2NC1=O (stereo unspecified) | 12.1% (inactive) | 13.5% |
| CCN(CC)c1ccc(CNC(C)C(O)c2ccccc2)cc1 (stereo unspecified) | 19.9% (inactive) | 5.6% |
| c1ccc2nc3c(nc2c1)CCc1nonc1-3 | 0.045% (inactive) | -1.06% |
